Assay results reported in PubChem BioAssay (EPA / NIEHS).
Results filed as inconclusive are left out. Calls of active or inactive are those of the source. Rule for the calls, unless noted: active = hit-call score of the fitted dose curve at least 0.9, where 1 is the maximum; inactive = score below 0.9.

Columns and labels:
IYD (gene 389434) = assay: CCTE_GLTED_hIYD: CCTE's human Iodotyrosine Deiodinase (xIYD) Inhibition Assay, Great Lakes Toxicology and Ecology Division (GLTED) Lab (AID 2284317; active = hit-call score of the fitted dose curve at least 0.9, where 1 is the maximum;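 note: cell-free human IYD enzyme made in baculovirus insect cells; iodide freed from monoiodotyrosine measured by cerium arsenite color change at 420 nm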)
Outline: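 Deiodination of MIT by insect-cell-produced human IYD is measured after a 3 h incubation with test chemical. Free iodide passes through a Dowex column and accelerates Sandell-Kolthoff Ce4+ reduction, read at 420 nm; run in triplicate.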

[1] = CCTE_Deisenroth_5AR_NBTE_donor: CCTE's 5alpha-reductase NanoBRET Target Engagement Assay […], Deisenroth Lab (AID 2284319); settings: actives raise or lower the signal
Outline: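 SRD5A2-NanoLuc, HEK293T, 20 h expression. Chemical 10 nM - 29.9 uM, 8 conc, duplicate; 3 h preincubation + 2 h testosterone tracer. Nano-Glo substrate plus extracellular NanoLuc inhibitor; donor lum 460 nm. DMSO baseline, bidirectional fit.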

[2] = CCTE_Deisenroth_5AR_NBTE_acceptor: CCTE's 5alpha-reductase NanoBRET Target Engagement Assay - Autofluorescence Screen, Deisenroth Lab (AID 2284321); settings: actives raise or lower the signal;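 note: compound fluorescence in the acceptor channel under 460 nm excitation flags autofluorescence artifacts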
Outline: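 Using three independent plate-reader runs, nominal 100 uM chemicals were checked for intrinsic fluorescence (ex 460 nm). DMSO defined the baseline for bidirectional fitting.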

SRD5A2 (gene 6716) = assay: CCTE_Deisenroth_5AR_NBTE_ratio: CCTE's 5alpha-reductase NanoBRET Target Engagement Assay - Ratio, Deisenroth Lab (AID 2284322); settings: actives raise or lower the signal
Outline: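 HEK293T cells transiently expressing an SRD5A2-NanoLuc fusion (20 h post-transfection) were exposed to test chemical (10 nM - 29.9 uM, 8 points) for 3 h, then testosterone tracer for a further 2 h. Acceptor/donor BRET ratio was fitted bidirectionally against DMSO baseline.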

SERPINA7 (gene 6906) = assay: CCTE_GLTED_hTBG: CCTE's human Thyroxine-binding Globulin (TBG) Inhibition Assay, Great Lakes Toxicology and Ecology Division (GLTED) Lab (AID 2284343; active = hit-call score of the fitted dose curve at least 0.9, where 1 is the maximum;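 note: active chemicals lower fluorescence versus DMSO baseline by displacing probe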)
Outline: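 Human thyroxine-binding globulin was exposed to each chemical for 2 hours, during which the ANSA probe could be displaced. Fluorescence was then measured at 380/475 nm, and loss of signal was analysed relative to DMSO.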

TTR (gene 7276) = assay: CCTE_GLTED_hTTR_0.125uM: CCTE's human Transthyretin (hTTR) Inhibition Assay, with 0.125uM TTR, Great Lakes Toxicology and Ecology Division (GLTED) Lab (AID 2284431);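 note: hits lower the fluorescence signal relative to DMSO baseline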
Outline: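 Activity is defined as decreased ANSA fluorescence (ex 380, em 475) from human transthyretin, 0.125uM, following 2-hour chemical exposure in a cell-free setup, with DMSO as baseline.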

[3] = CCTE_Padilla_ZF_Score.General: CCTE's 144 Hour Post-fertilization zebrafish Assay Score for General Malformation, Padilla Lab (AID 2284411)
Outline: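 Malformation, death and hatching were scored at 6 dpf by two blinded observers under a stereo microscope. Embryos were dosed singly from 6-8 hpf in sealed plates of 10% Hanks' at 26C and rinsed on 5 dpf; DMSO baseline.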

[4] = CCTE_Mundy_HCI_iCellGluta_NOG_NeuriteLength: CCTE's Neurite Outgrowth Assay in iCellGluta cells for Neurite Length, Mundy Lab (AID 2284318; active = hit-call score of the fitted dose curve at least 0.9, where 1 is the maximum)
Outline: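 Automated high-content imaging of betaIII-tubulin (Alexa Fluor-488) and Hoechst-stained cells gave neurite length, normalized to the DMSO baseline.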

[5] = IUF_NPC1_cytotoxicity_72hr: Cytotoxicity Assessment at 72 hours in the Leibniz Research Institute for Environmental Medicine (IUF) Neural Progenitor Cell Proliferation Assay (NPC1) (AID 2284332; active = hit-call score of the fitted dose curve at least 0.9, where 1 is the maximum;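 note: rising LDH signal means more cytotoxicity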)
Outline: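 Membrane-integrity loss is scored from LDH released into the medium, detected as resorufin fluorescence, with activity fitted upward relative to baseline. Test material stays on human fetal-derived progenitor spheres for 72 h.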

[6] = CCTE_Mundy_HCI_iCellGluta_NOG_NeuriteCount: CCTE's Neurite Outgrowth Assay in iCellGluta cells for Neurite Count, Mundy Lab (AID 2284342; active = hit-call score of the fitted dose curve at least 0.9, where 1 is the maximum;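 note: chemical exposure about 48 hours starting 2 hours after plating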)

CCCCCCCCCCCCCOS(=O)(=O)O
AC50 (IYD (gene 389434)): 34.2 µM (active) | AC50 [1]: 50 µM (active) | AC50 [2]: 43.2 µM (active) | AC50 (SRD5A2 (gene 6716)): 81.8 µM (active) | AC50 (SERPINA7 (gene 6906)): 31 µM (active) | AC50 (TTR (gene 7276)): 1.6 µM (active)

O=C(O)c1cn(C2CC2)c2cc(N3CCNCC3)c(F)cc2c1=O
outcome [3]: inactive

O=[N+]([O-])c1cc(C(F)(F)F)ccc1Cl
outcome [3]: inactive

CC(C)=CCC[C@](C)(O)[C@@H]1CC=C(C)CC1
outcome [1]: inactive | outcome [2]: inactive | outcome (SRD5A2 (gene 6716)): inactive | AC50 (SERPINA7 (gene 6906)): 19.2 µM (active)

CCN(CC)c1ccc2c(-c3ccccc3C(=O)O)c3ccc(=[N+](CC)CC)cc-3oc2c1
outcome [1]: inactive | outcome [2]: inactive | AC50 (SRD5A2 (gene 6716)): 22.1 µM (active)

CC1CC(OC(=O)c2ccccc2O)CC(C)(C)C1 (stereo not given)
outcome [1]: inactive | outcome [2]: inactive | outcome (SRD5A2 (gene 6716)): inactive

CCCCCCCCCC=O
outcome [3]: inactive | AC50 (TTR (gene 7276)): 9.95 µM (active)

O=Nc1ccc(Nc2ccccc2)cc1
AC50 [1]: 23.4 µM (active) | AC50 [2]: 50 µM (active) | AC50 (SRD5A2 (gene 6716)): 75.4 µM (active) | AC50 (SERPINA7 (gene 6906)): 15.9 µM (active) | AC50 (TTR (gene 7276)): 7.46 µM (active)

CCCCCCCCCCCCCCCC(=O)O
AC50 (IYD (gene 389434)): 80.9 µM (active)

CCCCCCCCCCCCCC(=O)O
AC50 (IYD (gene 389434)): 100 µM (active) | outcome [1]: inactive | outcome [2]: inactive | outcome (SRD5A2 (gene 6716)): inactive | AC50 (TTR (gene 7276)): 1.93 µM (active)

CN(C)C(=N)N=C(N)N
outcome [4]: inactive | outcome [5]: inactive | outcome [6]: inactive

O=C1CCCCCCCCCCCCCCO1
outcome [3]: inactive
